{
  "source": "PubChem BioAssay (NCATS)",
  "note": "Inconclusive results are not listed. Values without a mark were called inactive. Active and inactive are the calls of the source. Unless noted, calls follow the shape of the full dose curve. % is scaled to controls: 0 for no effect and ±100 for the full control effect; potency is read from the fitted curve at half-maximal effect.",
  "data": [
    {"system": "not listed separately", "assay": "qHTS for Inhibitors of the Functional Ribonucleoprotein Complex (vRNP) of Lymphocytic Choriomeningitis Arenaviruses (LCMV): Viability assay - alamar blue signal for LCMV Primary Screen (AID 1347085; calls by dose curve; tested in HEK293 reporter line; also: nearly all actives have a fitted effect of over 80% in size)", "details": "alamar blue viability counter-screen, LCMV vRNP screen cells; series mostly up to 57.5 µM; activity change, negative = lower viability: at the top concentration", "values": [
      {"smiles": "Clc1ccc(-c2nc3sccn3c2C=NOCc2ccc(Cl)c(Cl)c2)cc1", "activity change, negative = lower viability": "1.31%"},
      {"smiles": "CCCN(CCC)c1c([N+](=O)[O-])cc(S(N)(=O)=O)cc1[N+](=O)[O-]", "activity change, negative = lower viability": "-32.2% [at 115 µM]"},
      {"smiles": "O=C(C=Cc1c(C(=O)O)[nH]c2cc(Cl)cc(Cl)c12)Nc1ccccc1", "activity change, negative = lower viability": "32.7%"},
      {"smiles": "CC(=O)N[C@@H](Cc1ccc(O)cc1)C(=O)O", "activity change, negative = lower viability": "-3.67%"},
      {"smiles": "CC(=O)Oc1ccccc1C(=O)O", "Potency": "inactive"},
      {"smiles": "[O-][n+]1cccc(/C(Cl)=N/OC[C@@H](O)CN2CCCCC2)c1", "activity change, negative = lower viability": "-2.25%"},
      {"smiles": "Nc1ccccc1N", "activity change, negative = lower viability": "-22.9% [at 115 µM]"},
      {"smiles": "CC(C)(C)C(=O)Oc1ccc2c(c1)nc(NC(=O)c1cccc([N+](=O)[O-])c1)n2CCCO", "activity change, negative = lower viability": "-0.923%"},
      {"smiles": "c1ccc(-c2nn3c(c2-c2ccnc4cc(OCCN5CCOCC5)ccc24)CCC3)nc1", "activity change, negative = lower viability": "-3.81%"},
      {"smiles": "CCN(CC)CCc1nc(-c2ccccc2)no1", "activity change, negative = lower viability": "13.1%"},
      {"smiles": "CC(C)(c1ccc(O)cc1)c1ccc(O)cc1", "activity change, negative = lower viability": "26.3% [at 115 µM]"},
      {"smiles": "CC(C)=CCCC(C)=CCCC(C)=CCSc1ccccc1C(=O)O", "Potency": "9.68 µM (active)"},
      {"smiles": "OCc1c[nH]c2ccccc12", "activity change, negative = lower viability": "10.1% [at 115 µM]"},
      {"smiles": "O=C(O)CNC(=O)CNC(=O)CNC(=O)CSC(=O)c1ccccc1", "activity change, negative = lower viability": "4.15%"},
      {"smiles": "C=CCNC(N)=S", "activity change, negative = lower viability": "-0.761%"},
      {"smiles": "CC1=C(/C=C/C(C)=C/C=C/C(C)=C/C(=O)O)C(C)(C)CCC1", "Potency": "inactive"},
      {"smiles": "CCOC(=O)C(=O)CCCCCCl", "activity change, negative = lower viability": "2.84%"},
      {"smiles": "CC(C)C(C)(C)C(C)(C)C(C)(C)S", "activity change, negative = lower viability": "10.3% [at 115 µM]"},
      {"smiles": "CC(C)(C)C(O)C(Oc1ccc(Cl)cc1)n1cncn1", "note": "(stereo unspecified)", "activity change, negative = lower viability": "10.7% [at 115 µM]"},
      {"smiles": "Nc1cccc(S(=O)(=O)N2CCCN(S(=O)(=O)c3ccc4c(c3)OCCO4)CC2)c1", "activity change, negative = lower viability": "-3.1%"},
      {"smiles": "O=c1cc(-c2ccccc2)oc2ccccc12", "Potency": "inactive"},
      {"smiles": "CCC[C@H](NC(=O)C(C#N)=Cc1cccc(Br)n1)c1ccccc1", "activity change, negative = lower viability": "-15.4%"},
      {"smiles": "O=C(NOC[C@H](O)CO)c1ccc(F)c(F)c1Nc1ccc(I)cc1F", "activity change, negative = lower viability": "13.3%"},
      {"smiles": "COc1ccc2c(c1)c1c3n2CCN(C)C3=NCC1", "activity change, negative = lower viability": "1.44%"},
      {"smiles": "C[C@H](CN1CCCC1)C(=O)c1ccc(C(F)(F)F)cc1", "activity change, negative = lower viability": "0.145%"},
      {"smiles": "CO[C@H]1C=CC=C(C)C(=O)NC2=CC(=O)C(NCCN(C)C)=C(C[C@@H](C)C[C@H](OC)[C@@H](O)[C@@H](C)C=C(C)[C@@H]1OC(N)=O)C2=O", "Potency": "0.544 µM (active)"},
      {"smiles": "COc1ccccc1-c1cccc(-c2c(O)c3cc(C#N)c(Cl)cc3[nH]c2=O)c1", "activity change, negative = lower viability": "-18.2% [at 115 µM]"}
    ]},
    {"target": "Nucleoprotein (Lymphocytic choriomeningitis virus (strain Armstrong)) (UniProt P09992)", "sequence (P09992 whole entry, looked up)": "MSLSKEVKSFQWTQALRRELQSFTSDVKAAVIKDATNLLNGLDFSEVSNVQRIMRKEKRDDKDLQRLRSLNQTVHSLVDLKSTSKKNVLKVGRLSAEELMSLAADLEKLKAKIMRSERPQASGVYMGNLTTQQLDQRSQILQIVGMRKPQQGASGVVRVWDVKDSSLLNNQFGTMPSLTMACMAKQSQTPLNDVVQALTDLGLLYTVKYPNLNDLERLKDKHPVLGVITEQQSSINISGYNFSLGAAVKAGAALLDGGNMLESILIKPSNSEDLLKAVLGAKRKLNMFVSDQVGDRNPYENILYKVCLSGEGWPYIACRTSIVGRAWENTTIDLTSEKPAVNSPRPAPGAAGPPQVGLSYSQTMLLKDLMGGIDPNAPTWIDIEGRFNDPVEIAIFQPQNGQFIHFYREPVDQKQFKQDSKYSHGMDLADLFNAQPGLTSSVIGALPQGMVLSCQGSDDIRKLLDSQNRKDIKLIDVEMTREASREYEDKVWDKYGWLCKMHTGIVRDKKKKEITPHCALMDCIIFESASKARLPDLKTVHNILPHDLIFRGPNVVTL", "assay": "qHTS for Inhibitors of the Functional Ribonucleoprotein Complex (vRNP) of Lymphocytic Choriomeningitis Arenaviruses (LCMV): LCMV Primary Screen - GLuc reporter signal (AID 1347086); also: nearly all actives have a fitted effect of over 70% in size", "details": "LCMV minigenome vRNP cell assay, Gaussia luciferase reporter; series mostly up to 57.5 µM; activity change, negative = inhibition: at the top concentration", "values": [
      {"smiles": "Clc1ccc2ncc(-c3cccc(NC4CNC4)n3)n2c1", "activity change, negative = inhibition": "51.6%"},
      {"smiles": "Clc1ccc(-c2nc3sccn3c2C=NOCc2ccc(Cl)c(Cl)c2)cc1", "activity change, negative = inhibition": "-1.79%"},
      {"smiles": "CCCN(CCC)c1c([N+](=O)[O-])cc(S(N)(=O)=O)cc1[N+](=O)[O-]", "activity change, negative = inhibition": "-24.9% [at 115 µM]"},
      {"smiles": "O=C(C=Cc1c(C(=O)O)[nH]c2cc(Cl)cc(Cl)c12)Nc1ccccc1", "activity change, negative = inhibition": "54%"},
      {"smiles": "CC(=O)N[C@@H](Cc1ccc(O)cc1)C(=O)O", "activity change, negative = inhibition": "1.24%"},
      {"smiles": "CN(C)c1ccc(Nc2nc(N)n(C(=O)c3c(F)cccc3F)n2)cc1", "activity change, negative = inhibition": "-33.3%"},
      {"smiles": "N#CCNC(=O)c1ccc(-c2ccnc(Nc3ccc(N4CCOCC4)cc3)n2)cc1", "activity change, negative = inhibition": "8.06%"},
      {"smiles": "CC(=O)Oc1ccccc1C(=O)O", "Potency": "inactive"},
      {"smiles": "[O-][n+]1cccc(/C(Cl)=N/OC[C@@H](O)CN2CCCCC2)c1", "activity change, negative = inhibition": "-36.7%"},
      {"smiles": "CC(C)C[C@H](NC(=O)CNC(=O)c1cc(Cl)ccc1Cl)B(O)O", "Potency": "3.06 µM (active)"},
      {"smiles": "Nc1ccccc1N", "activity change, negative = inhibition": "-9.48% [at 115 µM]"},
      {"smiles": "CC(C)(C)C(=O)Oc1ccc2c(c1)nc(NC(=O)c1cccc([N+](=O)[O-])c1)n2CCCO", "activity change, negative = inhibition": "-6.53%"},
      {"smiles": "c1ccc(-c2nn3c(c2-c2ccnc4cc(OCCN5CCOCC5)ccc24)CCC3)nc1", "activity change, negative = inhibition": "34.9%"},
      {"smiles": "CCN(CC)CCc1nc(-c2ccccc2)no1", "activity change, negative = inhibition": "24.3%"},
      {"smiles": "CC(C)(c1ccc(O)cc1)c1ccc(O)cc1", "activity change, negative = inhibition": "5.12% [at 115 µM]"},
      {"smiles": "CC(C)=CCCC(C)=CCCC(C)=CCSc1ccccc1C(=O)O", "Potency": "4.32 µM (active)"},
      {"smiles": "OCc1c[nH]c2ccccc12", "activity change, negative = inhibition": "15.3% [at 115 µM]"},
      {"smiles": "Nc1cc(C(F)(F)F)c(-c2cc(N3CCOCC3)nc(N3CCOCC3)n2)cn1", "Potency": "0.685 µM (active)"},
      {"smiles": "O=C(O)CNC(=O)CNC(=O)CNC(=O)CSC(=O)c1ccccc1", "activity change, negative = inhibition": "6.48%"},
      {"smiles": "C=CCNC(N)=S", "activity change, negative = inhibition": "0.553%"},
      {"smiles": "COC(=O)[C@]12CCC(C)(C)C[C@@H]1[C@@H]1C(=O)C=C3[C@@]4(C)C=C(C#N)C(=O)C(C)(C)[C@@H]4CC[C@@]3(C)[C@]1(C)CC2", "Potency": "2.17 µM (active)"},
      {"smiles": "CC1=C(/C=C/C(C)=C/C=C/C(C)=C/C(=O)O)C(C)(C)CCC1", "Potency": "inactive"},
      {"smiles": "CCOC(=O)C(=O)CCCCCCl", "activity change, negative = inhibition": "17.6%"},
      {"smiles": "COc1cc(Nc2ncc(F)c(Nc3ccc4c(n3)NC(=O)C(C)(C)O4)n2)cc(OC)c1OC", "activity change, negative = inhibition": "45.4%"},
      {"smiles": "CC(C)C(C)(C)C(C)(C)C(C)(C)S", "activity change, negative = inhibition": "25.5% [at 115 µM]"},
      {"smiles": "Nc1nc(-c2nn(Cc3ccccc3F)c3ncccc23)nc(N)c1N1CCOCC1", "activity change, negative = inhibition": "-36.1%"},
      {"smiles": "CC(C)(C)C(O)C(Oc1ccc(Cl)cc1)n1cncn1", "note": "(stereo unspecified)", "activity change, negative = inhibition": "-22% [at 115 µM]"},
      {"smiles": "Nc1cccc(S(=O)(=O)N2CCCN(S(=O)(=O)c3ccc4c(c3)OCCO4)CC2)c1", "activity change, negative = inhibition": "-0.887%"},
      {"smiles": "O=c1cc(-c2ccccc2)oc2ccccc12", "Potency": "inactive"},
      {"smiles": "O=C(O)c1ccc(-c2cc3cccnc3c(-c3ccc4nonc4c3)n2)cc1", "activity change, negative = inhibition": "32.1%"},
      {"smiles": "Cn1cc(-c2ccc3nnc(Sc4ccc5ncccc5c4)n3n2)cn1", "activity change, negative = inhibition": "16%"},
      {"smiles": "CCn1c(-c2nonc2N)nc2cnc(Oc3cccc(NC(=O)c4ccc(OCCN5CCOCC5)cc4)c3)cc21", "Potency": "17.2 µM (active)"},
      {"smiles": "CCC[C@H](NC(=O)C(C#N)=Cc1cccc(Br)n1)c1ccccc1", "activity change, negative = inhibition": "-7.76%"},
      {"smiles": "O=C(NOC[C@H](O)CO)c1ccc(F)c(F)c1Nc1ccc(I)cc1F", "activity change, negative = inhibition": "0.297%"},
      {"smiles": "COc1ccc2c(c1)c1c3n2CCN(C)C3=NCC1", "activity change, negative = inhibition": "-2.17%"},
      {"smiles": "C[C@H](CN1CCCC1)C(=O)c1ccc(C(F)(F)F)cc1", "activity change, negative = inhibition": "12.1%"},
      {"smiles": "CO[C@H]1C=CC=C(C)C(=O)NC2=CC(=O)C(NCCN(C)C)=C(C[C@@H](C)C[C@H](OC)[C@@H](O)[C@@H](C)C=C(C)[C@@H]1OC(N)=O)C2=O", "Potency": "0.306 µM (active)"},
      {"smiles": "COc1ccccc1-c1cccc(-c2c(O)c3cc(C#N)c(Cl)cc3[nH]c2=O)c1", "activity change, negative = inhibition": "-4.99% [at 115 µM]"},
      {"smiles": "CC[C@H](CO)Nc1nc(NCc2ccccc2)c2ncn(C(C)C)c2n1", "activity change, negative = inhibition": "4.31%"}
    ]}
  ]
}
